USP1-UAF1 inh: blocks the human USP1/UAF1 deubiquitinase complex; recombinant USP1/UAF1, Ub-Rhodamine cleavage fluorescence; actives 0.23% (n = 390,000); O94782; Potency, µM (series often up to 57.1 µM), for inactives: at the top dose activity change, negative = inhibition, most hits filed as inhibitors; also: % is scaled to controls: 0 for no effect and ±100 for the full control effect; nearly all actives have a fitted effect of over 60% in size
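1 nM enzyme complex + cpd, 15 min RT; start with Ub-Rho 150nM final; kinetic fluorescence ex 480/em 540, 6 reads q60 s. Buffer 50mM HEPES pH 7.8, 0.5mM EDTA, 0.1 mg/ml BSA, 1mM TCEP, 0.01% Tween-20.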
GCN5L2 inh: inhibitors of human GCN5L2 histone acetyltransferase; Q92830; Potency, µM (highest dose often 58.9 µM), for inactives: at the highest dose activity change, negative = inhibition, usual class: inhibitors; actives 0.21% (n = 390,000); GCN5L2 HAT assay, ThioGlo1 CoA-SH fluorescence; also: % is scaled to controls: 0 for no effect and ±100 for the full control effect
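Enzyme at 20nM final was mixed with library compounds for 15 min at room temperature. Peptide H3(1-25) at 75uM, acetyl-CoA at 70uM and ThioGlo1 at 50uM were then added. Plates were read immediately and after 20 min (Ex340nm/Em540nm).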
VDR inh: vitamin D3 receptor (human) inhibition; actives 0.93% (n = 400,000); Potency, µM, inactives show max response, negative = inhibition, actives largely listed as inhibitors; P11473; VDR-SRC2-3 peptide fluorescence polarization, 2 h; also: % is scaled to controls: 0 for no effect and ±100 for the full control effect
Target sequence (P11473 whole entry, looked up): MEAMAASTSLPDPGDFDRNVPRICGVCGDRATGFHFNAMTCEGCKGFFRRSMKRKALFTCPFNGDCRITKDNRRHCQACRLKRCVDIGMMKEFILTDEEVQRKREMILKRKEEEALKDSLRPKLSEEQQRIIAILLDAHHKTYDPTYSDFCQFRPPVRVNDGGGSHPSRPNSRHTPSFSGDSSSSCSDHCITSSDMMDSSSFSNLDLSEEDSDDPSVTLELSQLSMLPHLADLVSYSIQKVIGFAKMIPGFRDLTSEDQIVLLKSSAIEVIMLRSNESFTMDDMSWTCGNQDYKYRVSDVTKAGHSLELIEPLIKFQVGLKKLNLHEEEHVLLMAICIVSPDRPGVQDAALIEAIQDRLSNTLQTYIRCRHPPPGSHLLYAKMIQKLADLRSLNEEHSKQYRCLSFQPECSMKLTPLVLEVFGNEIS
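Compounds are added to VDR with labelled SRC2-3 coactivator peptide and held 2 h at room temperature. Inhibition of the VDR–peptide interaction is then read as a change in fluorescence polarization.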
PTAP TSG101 blk: blocks PTAP/TSG101 interaction to inhibit HIV-1 budding. Q99816. Fluorescence polarization, FITC-PTAP peptide / Tsg101 binding. Potency, µM (doses to about 115 µM), without a hit: at the top dose activity change, negative = inhibition, hits mostly inhibitors. 340,000 tested, under 10 active; active = well fitted inhibition curve with a large enough effect in the main read-out, with a control signal flat, not every such curve was filed as active; inconclusive = small, poorly fitted or top-dose-only effect, or effect the other way, or a change in a side signal; inactive = no such curve, though single readings can be large or run the other way; also: % of control where 0% means no effect
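Steps: Tsg101 binding domain dispensed (10 uM final), compounds pinned in DMSO, FITC-labeled PTAP-motif peptide added (50 nM final); after 20 min binding at room temperature, polarization measured.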
PLK1 PBD block: inhibitors of human PLK1 polo-box domain binding | P53350 | actives 2.8% (n = 360,000) | AID 720504 | Potency, µM, without a hit: max response, negative = inhibition, usual class: inhibitors | Plk1 PBD binding of FITC phosphopeptide, fluorescence polarization; also: series mostly up to about 57 µM; % is scaled to controls: 0 for no effect and ±100 for the full control effect; nearly all actives have a fitted effect of over 65% in size
* marks the source's active call; other numbers are inactive results; ? = inconclusive; . = no result given. A selection: hits, their analogues and other compounds. The true share with any hit is near 3%. Unless noted, calls follow the shape of the dose curve; as a rule, active = well fitted curve in the direction sought with a large enough effect; inconclusive = small, poorly fitted or top-dose-only effect, or another doubt; inactive = no such curve, though single readings can be large; an effect the other way counts as inactive or inconclusive. Potency is read from the fitted curve at half-maximal effect.

SMILES	USP1-UAF1 inh	GCN5L2 inh	VDR inh	PTAP TSG101 blk	PLK1 PBD block
O=C(O)c1nn(-c2ccccc2)ccc1=O	-11%	19%	-12%	-6%	12µM*
S=c1nc(-c2ccc(Cl)cc2)[nH][nH]1	-23%	-7%	-29%	-2%	38µM*
CCCc1cc(=O)oc2cc(OCC(=O)Nc3ccccn3)ccc12	-5%	-11%	6%	-1%	-4%
C/C(=N/NC(=O)CSc1nc2ccccc2s1)c1ccncc1	-1%	-4%	-3%	0%	-19%
COC(=O)c1c(C)cc(O)cc1O	-29%	-8%	1%	0%	1%
Cc1ccc(C(=O)NCC(=O)NCCc2ccc(S(N)(=O)=O)cc2)s1	-7%	2%	7%	-7%	1%
CC(C)c1ccc(CCNC(=O)CSC(=S)N2CCCC2)cc1	-4%	1%	-19%	0%	27µM*
Cc1ccc(N(C(=O)c2csnn2)C(C(=O)NC2CCCC2)c2ccccn2)c(C)c1 (stereo unspecified)	-19%	0%	-14%	0%	3%
FC(F)(F)c1ccccc1-c1nccc(-n2ccnc2)n1	.	?	45µM*	.	.
COc1ccc(S(=O)(=O)Nc2nnc(CC(C)(C)C)s2)cc1	-18%	-3%	-7%	-1%	30µM*
CCOC(=O)c1c(-c2ccccc2)csc1NC(=O)c1cc(-c2ccc(Br)cc2)on1	-21%	1%	79µM*	.	.
c1ccc2c(c1)OCCc1c-2[nH]c2ccccc12	-24%	3%	5%	-1%	-1%
O=C(NCc1cccs1)c1ccc(S(=O)(=O)N2CCCCC2)cc1	-10%	2%	?	0%	13µM*
C=CCOC(=O)c1ccccc1C(=O)OCC1CO1 (stereo unspecified)	-2%	.	-2%	-9%	-8%
CCN(CC)c1ccc(S(=O)(=O)N2CCOCC2)cc1NC(=O)CSC(=S)N1CCCC1	-19%	?	-30%	0%	13µM*
O=C(Nc1ccccc1F)c1ccc(O)c2ncccc12	.	1%	.	.	.
Cc1cc(C)n2c(Nc3ccccc3C)c(-c3cccs3)nc2n1	-19%	-3%	?	.	.
Cc1c(CCNS(=O)(=O)c2ccccc2)sc2nc(-c3ccc(Cl)cc3)nn12	-23%	-8%	9%	.	.
N#Cc1c(-c2ccc(C(F)(F)F)cc2)cc(-c2ccccc2)[nH]c1=S	-5%	-3%	-16%	2%	24µM*
O=C(O)c1ccc(Nc2nc3ccccc3n3cnnc23)cc1	-27%	2%	-10%	.	.
COC(=O)c1ccccc1NC1=C/C(=N\S(=O)(=O)c2ccc(C(=O)O)cc2)c2ccccc2C1=O	13µM*	-11%	25µM*	0%	?
CC(=O)c1cccc(NS(=O)(=O)c2ccc(N/C=C/C(=O)c3ccc(F)cc3)cc2)c1	-14%	-19%	-7%	-5%	0%
Clc1ccc(-c2nnnn2-c2ccc(Cl)cc2)cc1	-11%	-2%	8%	-1%	-7%
Cc1c(C)c2cc(Cl)c(O)c(CN3CCCC(C)C3)c2oc1=O (stereo unspecified)	-21%	?	-4%	-7%	-8%
CS(=O)(=O)Nc1cccc(C2=NN(S(=O)(=O)c3ccccc3)C(c3ccco3)C2)c1 (stereo unspecified)	-17%	-7%	-14%	-2%	30µM*
SMILES	USP1-UAF1 inh	GCN5L2 inh	VDR inh	PTAP TSG101 blk	PLK1 PBD block
Cc1ccc(C(c2sc3nc(-c4ccco4)nn3c2O)N2CCN(Cc3ccccc3)CC2)cc1 (stereo unspecified)	-17%	-15%	7%	.	.
CC(C)CCNC(=O)c1cc(-c2ccc(Br)s2)nc2ccccc12	-14%	-11%	8%	.	.
Cc1ccc(S(=O)(=O)CC(=O)Nc2sc3c(c2C(N)=O)CCCC3)cc1	-14%	3%	8%	.	.
CCN(CC(=O)Nc1ccc(NC(C)=O)cc1)Cc1c(O)ccc2cc(Br)ccc12	-20%	-9%	?	-5%	9.5µM*
Cc1ccc(S(=O)(=O)c2cnc(SCC(=O)Nc3ccccc3C(F)(F)F)[nH]c2=O)cc1C	-22%	1%	-5%	.	.
CC1CCN(C(=O)C(C)OC(=O)CSc2ccc([N+](=O)[O-])cc2)CC1 (stereo unspecified)	0%	-1%	?	-5%	15µM*
CS/C(=N\S(=O)(=O)c1cccs1)NC(=O)CSc1nc2ccccc2s1	-11%	?	?	2%	11µM*
Cc1ccccc1C(=O)c1c[nH]c(C(=O)NCc2cccs2)c1	-21%	-4%	-7%	-4%	27µM*
NC(=S)N/N=C/c1ccc(C23CC4CC(CC(C4)C2)C3)cc1	-17%	-13%	-12%	0%	-10%
COC(=O)c1cc(NC(=O)c2oc(=O)c3ccccc3c2-c2ccccc2)cc(C(=O)OC)c1	-15%	0%	-2%	.	.
CCOC(=O)C1CCN(S(=O)(=O)c2cc3c4c(c2)CC(=O)N4CCC3)CC1	-17%	3%	20%	.	.
CC(=O)NC(Cc1ccccc1)C(=O)NC1CCN(C(=O)c2ccc([N+](=O)[O-])cc2)CC1 (stereo unspecified)	-6%	2%	-18%	-1%	3.4µM*
O=c1c(C(c2ccc(F)cc2)c2c(O)nc3n(c2=O)CCS3)c(O)nc2n1CCS2	?	-2%	?	-2%	19µM*
CC(=O)NNC(=S)NC(=O)c1cccc([N+](=O)[O-])c1	-3%	?	?	-2%	24µM*
Cn1sc(NC(=O)c2ccccc2Cl)nc1=O	-8%	?	?	-3%	30µM*
CN(Cc1ccco1)c1cc(-c2ccc3c(c2)OCO3)ncn1	.	28µM*	22µM*	.	.
CCC(C)[C@H](NC(=O)NCCC1=CCCCC1)C(=O)O (stereo partly specified)	-10%	-1%	?	4%	24µM*
O=C1C(=O)c2ccccc2C(O)=C1c1cccc([N+](=O)[O-])c1	-10%	-2%	-16%	-5%	27µM*
O=C(Nc1ccc(Br)cc1F)c1ccc2nsnc2c1	-2%	-4%	?	-6%	5.3µM*
Cc1ccc(C)c(NC(=O)c2ccccc2O)c1	-18%	-7%	?	4%	3.4µM*
Cn1c(SCc2ccccc2)nccc1=O	-19%	.	-7%	0%	3%
O=C(CCCN1C(=O)/C(=C/c2ccccc2Cl)SC1=S)NNC(=O)c1ccc(Cl)cc1Cl	-11%	-8%	7%	3%	-15%
CCOc1cc(/C=N/O)ccc1OCc1ccc([N+](=O)[O-])cc1	-13%	-2%	?	-2%	24µM*
Cc1nnc(SCC2=C(C(=O)O)N3C(=O)C(NC(=O)c4cc(F)c(F)cc4Cl)C3SC2)s1 (stereo unspecified)	-16%	-1%	-4%	-2%	?
CCOC(=O)C1=C(C)NC(=NC)SC1c1ccccc1 (stereo unspecified)	-12%	0%	-4%	-3%	21µM*
NCc1ccccc1Sc1ccccc1CO	.	-5%	-3%	.	.
NC(=O)c1c(NC(=O)C2CCCO2)sc2c1CCCCC2 (stereo unspecified)	-24%	-9%	?	-5%	11µM*
Nc1nc(NC(=O)c2ccc(F)cc2)ns1	-30%	-11%	?	-3%	30µM*

Bioassay records from PubChem.
